This is one part of a sample in which hits are shown more often than they occur.
HT1080 IDH1KD tx = HT-1080 IDH1 knockdown cell toxicity (counter line) | HT-1080 IDH1 knockdown viability, ATP luminescence, 48 h | Potency, µM (top dose mostly 46.1 µM), without a hit: at the highest dose activity, negative = toxicity, actives largely listed as cytotoxic | 360,000 compounds, 2% hits | AID 686971;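 note: potency is the fitted concentration of half-maximal effect; 0% = DMSO wells and -100% = cell-free medium wells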
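Using the IDH1-knockdown HT-1080 line run in the same batch and compound series as the NT line, viability after 48 h at 37 °C was determined by CellTiter-Glo luminescence and expressed as % activity.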
TDP1 cell noCPT = qHTS for Inhibitors of human tyrosyl-DNA phosphodiesterase 1 (TDP1): qHTS in cells in absence of CPT; DT40 Tdp1-/- hTDP1 cells, no CPT, ATP luminescence, 48 h; Potency, µM (titrated, usually from 46.2 µM), for the others: at the top dose activity change, negative = growth inhibition, hits mostly inhibitors; 420,000 compounds, 15% hits; AID 686978, 2013; note: potency is the fitted concentration of half-maximal effect; nearly all actives have a fitted effect of over 55% in size
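No-CPT arm: Tdp1-/-;hTDP1 DT40 cells (400/well) plus compounds, incubated ≥48 hr at 37 °C. Readout CellTiter-Glo luminescence.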
IL1B secr inh = inflammasome signaling inhibition, IL-1 beta readout; THP-1 LPS/ATP IL-1B secretion, AlphaLISA, 16 h; active compounds read low; activity change, % at 57.5 µM; 360,000 compounds, 4.7% hits; AID 743279; in the data active = activity change below about -50%; inconclusive = mostly about -30% to -49%
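Secreted IL-1B measured by AlphaLISA bead assay after 16 h compound exposure of THP-1 cells; compounds (final up to 57.5 uM) added 1 h before LPS (250 ng/mL) and ATP (1.25 mM) stimulation; lower signal means less secretion.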
HT1080NT lethal = kills 2HG-producing HT-1080-NT fibrosarcoma cells; HT-1080-NT fibrosarcoma viability, CellTiter-Glo ATP luminescence, 48 h; Potency, µM (titrated, usually from 46.1 µM), inactives show at the top dose activity, negative = less viability, actives largely listed as cytotoxic; 360,000 compounds, 1.6% hits;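 note: NT is the 2HG producing partner of a matched IDH1 knockdown line; potency is the fitted concentration of half-maximal effect; 0% = DMSO-treated cells and -100% = media-only wells without cells; nearly all actives have a fitted effect of over 55% in size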
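HT-1080-NT; 750 cells/well; 5% FBS RPMI; 48 h compound, 37 degrees C; CellTiter-Glo luminescence; curve fitting and curve-class assignment.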
TDP1 cell CPT = growth inhibition of DT40 Tdp1-/-;hTDP1 cells with camptothecin (screen for TDP1 inhibitors); AID 686979; Potency, µM (titrated, usually from 46.2 µM), for the others: at the top dose activity change, negative = growth inhibition, usual class: inhibitors; chicken DT40 Tdp1-/-;hTDP1 cells + 20 nM CPT, ATP luminescence, 48 h; 420,000 compounds, 12% hits; note: potency is the fitted concentration of half-maximal effect; nearly all actives have a fitted effect of over 55% in size
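Chicken DT40 Tdp1-/- cells stably complemented with human TDP1 were seeded at 400 cells/well in medium containing 20 nM camptothecin, exposed to pin-transferred compounds, and grown at 37 °C for at least 48 hr. Viability was read as ATP luminescence.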
12-LOX inh = blocks human arachidonate 12S-lipoxygenase. P18054. purified 12hLO, xylenol orange hydroperoxide absorbance. Potency, µM (highest dose often 108 µM), without a hit: top-dose activity change, negative = inhibition, hits mostly inhibitors. 580,000 compounds, 1.1% hits. AID 1671190; note: potency is the fitted concentration of half-maximal effect
Target sequence (P18054 whole entry, looked up): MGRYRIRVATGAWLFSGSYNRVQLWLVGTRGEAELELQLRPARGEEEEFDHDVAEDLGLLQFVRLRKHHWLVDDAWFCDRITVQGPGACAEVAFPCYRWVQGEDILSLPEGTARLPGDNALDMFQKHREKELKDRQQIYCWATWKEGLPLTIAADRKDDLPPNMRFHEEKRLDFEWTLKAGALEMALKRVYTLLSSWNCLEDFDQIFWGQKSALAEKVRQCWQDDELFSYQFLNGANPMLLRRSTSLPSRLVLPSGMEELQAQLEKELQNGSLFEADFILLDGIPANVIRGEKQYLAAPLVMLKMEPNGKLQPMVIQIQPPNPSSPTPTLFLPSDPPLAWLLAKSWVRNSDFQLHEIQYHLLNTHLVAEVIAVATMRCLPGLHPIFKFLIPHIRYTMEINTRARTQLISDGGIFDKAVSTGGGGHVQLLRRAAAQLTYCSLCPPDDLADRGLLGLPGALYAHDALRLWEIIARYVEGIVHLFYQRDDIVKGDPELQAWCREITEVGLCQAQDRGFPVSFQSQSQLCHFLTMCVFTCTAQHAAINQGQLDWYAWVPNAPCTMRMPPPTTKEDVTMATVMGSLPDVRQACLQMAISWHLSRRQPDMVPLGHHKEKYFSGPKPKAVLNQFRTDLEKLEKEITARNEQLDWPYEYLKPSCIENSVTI
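Purified human 12hLO (150 nM final) in 25 mM Hepes, 0.01% Triton X-100, pH 7.0 was preincubated 15 min at room temperature with compound. Then 40 uM arachidonic acid was added, 30 min. Hydroperoxide was read by Fe-XO absorbance ratio 573/405 nm.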
An asterisk follows results filed as active; u = inconclusive; x = no result given; [ ] = dose if it differs, or a comment. Unless noted, calls come from the whole dose curve; as a rule, active = well fitted curve in the direction sought with a large enough effect; inconclusive = small, poorly fitted or top-dose-only effect, or another doubt; inactive = no such curve, though single readings can be large; an effect the other way counts as inactive or inconclusive. Unless noted, % is set by controls: 0 for no effect and ±100 for the full control effect.

SMILES	HT1080 IDH1KD tx	TDP1 cell noCPT	IL1B secr inh	HT1080NT lethal	TDP1 cell CPT	12-LOX inh
COc1ccccc1C(=O)NNC(=O)C(=O)NC1CCCCC1	-14%	u	13	-17%	21µM*	-4%
O=C(O)Cn1ccc2cc(OCCc3cccc(-c4ccc(F)cc4)c3)cnc21	x	x	x	x	x	50µM*
CCOCCn1c(SCc2ccc(C)cc2)nc2c1c(=O)[nH]c(=O)n2C	0%	u	23	13%	13µM*	-4%[57.4 µM]
COc1ccc(CN2CCc3c(c(=O)n4ncc(C(=O)N5CCN(c6ccccc6OC)CC5)c4n3C)C2)cc1	x	12µM*	x	x	16µM*	-7%
Cn1c(N)c(C(=O)Nc2ccc(-c3ccccc3)cc2)sc1=S	-8%	21µM*	-1	-3%	23µM*	-12%
CCc1ccc(C(=O)NNC(=O)CCc2nc3ccccc3c(=O)[nH]2)cc1	0%	-7%	12	-7%	-18%	u
COc1ccc(C(C(=O)Nc2ccc3c(c2)OCCO3)n2c(=O)c(-c3cc4ccccc4[nH]3)nc3ccccc32)cc1 (stereo unspecified)	-10%	u	-13	-9%	u	-23%
CCC1CN(C(=O)N2CCC(C(=O)NCc3ccc(OC)cc3OC)CC2)c2ccccc2O1 (stereo unspecified)	-5%	-28%	-16	1%	u	-1%
Cc1cccc(-n2ncc3c2CCCC3NC(=O)c2ccncc2)c1C (stereo unspecified)	-9%	0.23µM*	18	0%	-7%	-7%
Cc1cc(C)cc(NC2=C(c3ccccc3)C(=O)c3ccccc32)c1	x	u	x	x	21µM*	u
CCc1ccc(CN(C)C(C)C(=O)NCc2ccccc2)cc1 (stereo unspecified)	-3%	7.3µM*	-1	-3%	u	0%
CC(=O)Oc1cc(OC(C)=O)c2c(=O)cc(-c3ccc(OC(C)=O)c(OC(C)=O)c3)oc2c1	x	27µM*	x	x	u	x
NC(=O)c1ccsc1NC(=O)COC(=O)COc1ccccc1[N+](=O)[O-]	-1%	4%	15	12%[9.24 µM]	1%	-9%
Cc1sc(N2CCCC2)nc1-c1ccc(NS(C)(=O)=O)cc1	x	x	x	x	x	35µM*
CC(C)C(N=C1NS(=O)(=O)c2ccccc21)C(=O)NCCc1ccco1 (stereo unspecified)	x	x	x	x	x	2%
COC(=O)c1ccc(N2CCN(C)CC2)c(NC(=O)c2cc3ccccc3o2)c1	2%	23µM*	8	-1%	21µM*	-17%
OCCCNc1ncnc2c1ncn2[C@H]1CN(Cc2ccc(-c3ccccc3)cc2)C[C@@H](CO)O1	-20%	21µM*	63	-17%	15µM*	6%
Cn1c(=O)c2c(ncn2Cc2nc(-c3cccc(C(F)(F)F)c3)no2)n(C)c1=O	x	x	x	x	x	4%
O=[N+]([O-])c1ccc(Nc2nc(Cl)nc(NCCO)n2)cc1	-2%	-14%	36	-4%	7%	-24%
C/C(=N\NC(=O)c1ccccc1NC(=O)c1ccc(Cl)cc1)c1ccncc1	1.3µM*	1.2µM*	35	0.52µM*	0.92µM*	7%
CC(=O)c1ccccc1OCCOC(=O)c1cccc(CS(C)(=O)=O)c1	x	x	x	x	x	-40%
COc1cc(C2NCCc3c2[nH]c2ccccc32)ccc1OC(C)C (stereo unspecified)	x	x	x	x	x	-16%
Clc1cccc(-c2nc3ccc(Cl)cn3c2Cc2ccsc2)c1	-10%	u	103	-14%	u	x
Cc1ccc2c(c1)C(C)(C)C1(/C=C/c3ccccc3Cl)NC(=O)CN21 (stereo unspecified)	x	x	x	x	x	7%
O=C(O)c1ccc(COc2ccc(Br)cc2)cc1	x	x	x	x	x	16%
SMILES	HT1080 IDH1KD tx	TDP1 cell noCPT	IL1B secr inh	HT1080NT lethal	TDP1 cell CPT	12-LOX inh
CCc1ccc(/C=C2\SC(=S)N(CCCC(=O)N(CCO)c3ccccc3)C2=O)cc1	u	16µM*	-70*	u	u	-20%
CCOc1ccccc1NC(=O)CCC(=O)Nc1ccccc1OCC	-1%	-6%	27	1%	4%	0%
COc1ccc(Nc2c(-c3ccc(C)o3)nc3cc(C)ccn23)cc1	x	12µM*	x	x	15µM*	u
CC(C)CCNC(=O)C(Cc1ccccc1)NC(N)=O (stereo unspecified)	x	x	x	x	x	-36%
CCOCCCNC(=O)c1cc2c(-c3ccc(OC)c(OC)c3)nn(C)c2s1	x	18µM*	x	x	7.3µM*	-19%
COC(=O)/C=C1\OC(c2ccccc2)c2ccccc21 (stereo unspecified)	-2%	u	98	-3%	u	-19%
CN(C)C(=O)c1ccc2c(c1[N+](=O)[O-])C(=O)c1ccccc1C2=O	-16%	5.8µM*	-5	-18%	2.9µM*	-22%
Cc1ccc2c(c1)cc(CN(Cc1cccnc1)C(=O)c1ccccc1)c1nnnn12	1%	0%	-2	2%	-10%	-2%
COc1ccccc1/C=C1\SC(=S)N(CCC(=O)NCCc2ccc(O)cc2)C1=O	u	16µM*	-82*	u	u	-7%
COCCNC(=O)CSc1ccc(-c2nc3ccccc3[nH]2)cn1	3%	8%	48	5%	-14%	-9%
N#Cc1nc(/C=C/c2ccccc2)oc1N1CCN(C(=O)c2ccco2)CC1	x	x	x	x	x	27%
CCOc1ccc(NC(=O)CN(C)C(=O)c2cc(C)nc3ccccc23)cc1OCC	0%	u	17	-2%	-20%	-2%
CCC(=O)N1CCN(c2ccccc2NC(=O)COc2cc(C)ccc2C(C)C)CC1	u	23µM*	-95*	u	16µM*	17%
COc1ccc(NC(=O)CSc2nc(-c3ccco3)cc(C(F)(F)F)n2)c(OC)c1	x	-12%	x	x	-8%	-1%
C[C@@]12C(=O)Nc3cc(F)c(F)cc3C(=O)N1[C@H]1c3ccccc3OC[C@@H]1[C@@H]2c1ccccc1	-25%	18µM*	-63*	-25%	u	u
CC(C)OC(=O)c1cccc(C(=O)Oc2ccccc2)n1	3%	6%	30	3%	1%	19%

Bioassay records deposited in PubChem BioAssay by National Center for Advancing Translational Sciences (NCATS).
